“And” between values parts separate entries of the source, which are not always exact repeats. Equal entries are not always repeated.
Key:
Assay in all cases: cell viability relative to vehicle control; higher = less cytotoxic
Details in all cases: 10 µM
[1] = tested on: K562
Procedure, shortened: (§1)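 CRISPR-edited mutant clones and isogenic wild-type clones from four leukaemia lines were screened against Selleck bioactive, kinase and epigenetic probe libraries, with identity-inconsistent compounds excluded. Each compound was acoustically dispensed at a single 10 µM dose into 384-well plates holding 2000 cells in 50 µL medium per well. After 48 h the supernatant was removed and CellTiter-Glo luminescence was read. Viability was expressed as percent of the on-plate vehicle control and analysed in Genedata Screener.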

[2] = tested on: MARIMO
Procedure, shortened: as §1

[3] = tested on: MOLM14
Procedure, shortened: as §1

[4] = tested on: OCI-AML2
Procedure, shortened: as §1

Compound | cell viability ([1]; SRSF2 genotype: SRSF2 P95H/wt) | cell viability ([1]; SRSF2 genotype: SRSF2 wt/wt) [%] | cell viability ([2]; SRSF2 genotype: SRSF2 P95H/wt) [%] | cell viability ([2]; SRSF2 genotype: SRSF2 wt/wt) [%] | cell viability ([3]; SRSF2 genotype: SRSF2 P95H/wt) [%] | cell viability ([3]; SRSF2 genotype: SRSF2 wt/wt) [%] | cell viability ([4]; SRSF2 genotype: P95H/wt) [%] | cell viability ([4]; SRSF2 genotype: wt/wt) [%]
COc1c(C)c(O)cc2[o+]c(-c3ccccc3)ccc12.[O-][Cl+3]([O-])([O-])[O-] [Dracohodin perochlorate] | 80.8% and 78.3% | 77.4 | 80.1 | 86.8 | 80.1 | 82.3 | 83.6 | 84.1
N#C[C@H](O[C@@H]1O[C@H](CO[C@@H]2O[C@H](CO)[C@@H](O)[C@H](O)[C@H]2O)[C@@H](O)[C@H](O)[C@H]1O)c1ccccc1 [Amygdalin] | 104% and 107% | 102 | 104 | 107 | 106 | 108 | 107 | 95.3
CC1(C)C(=O)N(c2ccc(C#N)c(C(F)(F)F)c2)C(=O)N1CCCCO | 89% and 95% | 92.3 | 91.5 | 103 | 93.5 | 104 | 88.6 | 96.6
CN1CCc2cc3c(cc2C1C1OC(=O)c2c1ccc1c2OCO1)OCO3 (single isomer, unassigned; (+)) [(+)-Bicuculline] | 102% and 97.1% | 96.5 | 97.6 | 106 | 99.2 | 99.5 | 93.9 | 96.7
CC(C)=CCCC(C)(O)C1CCC2(C)C1C(O)CC1C3(C)CCC(O)C(C)(C)C3C(OC3OC(CO)C(O)C(O)C3O)CC12C [20(S)-Ginsenoside Rh1] | 103% and 105% | 101 | 106 | 110 | 102 | 106 | 107 | 115
C/C(O)=C(\C#N)C(=O)Nc1cc(Br)ccc1Br | 88.8% and 87.1% | 89.1 | 88.4 | 96.5 | 78.9 | 93.7 | 86.1 | 87.7
CC(=O)O[C@H]1C(=O)[C@@]2(C)[C@H]([C@H](OC(=O)c3ccccc3)[C@]3(O)C[C@H](O)C(C)=C1C3(C)C)[C@]1(OC(C)=O)CO[C@@H]1C[C@@H]2O | 93.5% and 95% | 102 | 100 | 96.6 | 104 | 102 | 104 | 97.3
COP(=O)(OC)SCn1c(=O)oc2cc(Cl)cnc21 [Azamethiphos] | 55.4% and 71.8% | 78.9 | 48.4 | 58.3 | 93.3 | 107 | 110 | 106
C[C@H]1CC[C@]2(NC1)O[C@H]1C[C@H]3[C@@H]4CC[C@H]5C[C@@H](O)CC[C@]5(C)[C@H]4CC[C@]3(C)[C@H]1[C@@H]2C [Tomatidine] | 92.3% and 92% | 90.7 | 86.8 | 94.8 | 90.7 | 93.3 | 96.5 | 93.5
COc1cc([C@@H]2c3cc4c(cc3[C@@H](O)[C@H]3COC(=O)[C@H]23)OCO4)cc(OC)c1O [4'-Demethylepipodophyllotoxin] | 36.4% and 51% | 51.2 | 26.8 | 31.3 | 13.4 | 6.99 | 20.9 | 24.2

— the supplement of paper PMC10981050
